Hit rate of the full screen: of about 380,000 compounds, about 25 (0.007%) were called active. Calls come from the whole dose curve; as a rule, active = well fitted activation curve with a large enough effect; inconclusive = small, poorly fitted or top-dose-only effect; inactive = no such curve, though single readings can be large or run the other way. Not all results are given here. Square brackets hold non-standard residues; d marks the D form. Side chains are listed from the residue outwards. Peptide text beside a SMILES is read from it. * marks the point of attachment. X1 = CCC(C)C(N)C1=NC(C(=O)*)CS1; Orn = NCCC[CH](N)C(=O)O
target: Glucagon-like peptide 1 receptor (Homo sapiens) (UniProt P43220); assay: qHTS of GLP-1 Receptor Agonists; settings: HEK293 GLP-1R CRE-luciferase, luminescence, 4-6 h, cells express a hypersensitive GLP-1R form; series mostly up to 45.6 µM; activation: at the top concentration; note: % of control where 0% means no effect
Source text: The overall goal of this project was to develop a novel assay for discovering small molecule ligands for class B1 G protein-coupled receptors (GPCRs). Very few agonists (or inverse agonists) with generally weak activity for this entire group of physiologically important receptors are known to date. To establish proof-of-principle that this critical bottleneck can be overcome with a suitable screening approach, our studies focused on the class B1 receptor for glucagon-like peptide-1 (GLP-1R), a potential therapeutic target for diabetes and neurodegenerative disease.
The assay was developed in a "mix and measure" format using a cell-based functional readout. Toward this goal, stably transfected HEK293 cell clones were established that co-express (i) a cAMP-responsive luciferase reporter gene, and (ii) GLP-1Rs that upon ligand interaction either stimulate (agonists) or inhibit (inverse agonists) luciferase activity. In different cell lines to be used for screening, expressed GLP-1Rs are specifically optimized for high sensitivity detection of either weak agonists (hypersensitive receptor) or inverse agonists (constitutively active receptor mutant). In addition, control cell lines were developed that express either the cAMP-responsive reporter gene without recombinant GLP-1Rs (enabling initial exclusion of GLP-1R independent effects of candidate probes), or the reporter gene together with wild type GLP-1Rs (for confirmation of probe activity at this receptor), or the reporter gene in combination with the constitutively active orphan receptor GPR119 (enabling initial exclusion of GLP-1R independent inhibitory effects of candidate inverse agonists).
To that end, this assay was optimized for 1536-well format and screened against the MLSMR.
NIH Molecular Libraries Probe Production Network [MLPCN]
NIH Chemical Genomics Center [NCGC]
PI Name: Martin Beinborn, Tufts Medical Center
In a white solid 1536-well plate, 6 uL of cells are dispensed in DMEM without phenol red, 10% Nu serum, and 1% pen-strep medium. The plates are then incubated for 12 hours at 37 deg C at 5% CO2 before 23 nL of compounds are added. After a 4-6 hr incubation at37 deg C and 5% CO2, 3 uL of detection reagent are added and after a 12 min incubation at RT, a luminescent read is obtained on the ViewLux.

Chain of Glucagon-like peptide 1 receptor (Homo sapiens) (P43220 whole entry, looked up): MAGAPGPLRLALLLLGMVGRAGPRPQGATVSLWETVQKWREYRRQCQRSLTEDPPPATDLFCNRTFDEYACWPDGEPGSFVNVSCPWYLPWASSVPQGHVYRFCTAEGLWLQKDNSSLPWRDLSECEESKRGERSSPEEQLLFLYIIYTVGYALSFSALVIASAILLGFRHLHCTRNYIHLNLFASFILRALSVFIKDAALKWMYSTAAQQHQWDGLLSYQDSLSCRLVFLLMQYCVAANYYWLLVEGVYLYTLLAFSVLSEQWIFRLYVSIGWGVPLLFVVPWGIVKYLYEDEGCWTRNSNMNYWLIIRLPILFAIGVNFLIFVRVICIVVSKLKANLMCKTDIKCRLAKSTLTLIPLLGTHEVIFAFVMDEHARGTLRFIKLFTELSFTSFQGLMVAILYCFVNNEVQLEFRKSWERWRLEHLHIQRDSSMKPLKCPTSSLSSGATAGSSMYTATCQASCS

activation, inactive:
CCc1cccc(NC(=O)CSc2nccn2C)c1 -3.15%, CO[C@H]1C[C@@H](O[C@@H]2[C@@H](C)O[C@@H](O[C@@H]3/C(C)=C/CC4C[C@@H](C[C@]5(C=C[C@@H](C)[C@H](C6CCCCC6)O5)O4)OC(=O)[C@@H]4C=C(C)[C@@H](O)[C@H]5OC/C(=C\C=C\[C@@H]3C)[C@]54O)C[C@H]2OC)O[C@@H](C)[C@@H]1O -0.686%, CCC(C)C(N)C1=NC(C(=O)NC(CC(C)C)C(=O)NC(CCC(=O)O)C(=O)NC(C(=O)NCCCCC2NC(=O)C(CC(N)=O)NC(=O)C(CC(=O)O)NC(=O)C(Cc3cnc[nH]3)NC(=O)C(Cc3ccccc3)NC(=O)C(C(C)CC)NC(=O)C(CCCN)NC2=O)C(C)CC)CS1 (stereo not drawn) (cyclo(DNK([Ile-Glu-Leu-X1])[Orn]IFH); configuration not given here) -2.39%, COc1ccc(Cl)cc1NC(=O)Cn1c(=O)c2ccccc2n2nncc12 -0.325%, Cc1ccc(CNC(=O)Cn2c(=O)ccc3cc(S(=O)(=O)N4CCCC4)ccc32)cc1 -1.49%, CCc1ccccc1NC(=O)Cn1c(=O)n(-c2cccc(C)c2)c(=O)c2c1c1cc(OC)ccc1n2C -2.18%, CCOc1ccc(NS(=O)(=O)c2ccc(N)cc2)nn1 9.6%, Cc1ccc(-c2nnc(SCc3ccccc3C)o2)cc1 4.83%, O=C(/C=C/c1cccc(F)c1)NC1CC1 -0.0663%, CCOC(=O)c1ccccc1NC(=O)CCc1c(C)nc2c(c1C)c(=O)n(C)c(=O)n2C -0.702%, Cc1cc(C)cc(NC(=O)Cn2c(=O)c3ccccc3n3nncc23)c1 0.209%, FCOC(C(F)(F)F)C(F)(F)F -1.76%, COc1ccccc1N1CCN(c2ncnc3onc(-c4ccc(F)cc4)c23)CC1 -0.0304%, Cc1ccc(C)c(N2CCN(S(=O)(=O)c3ccc4c(c3)C(C(C)C)C(=O)N4)CC2)c1 (stereo unspecified) 4.77%, NCCCCC(N)C(=O)O (stereo unspecified) -3.9%, Cn1c(=O)nc2n(-c3ccc(Br)cc3)c3cccc(Cl)c3cc-2c1=O -2.12%, Cc1ccc(-n2nnnc2CNC(=O)c2ccccc2C)cc1C 0.615%, COc1ccc(NC(=O)Cn2c(=O)n(Cc3ccc(C(=O)NCc4ccccc4Cl)cc3)c(=O)c3ccccc32)cc1 2.1%, Cc1cccc(NC(=O)CSc2nc3c([nH]c4ccccc43)c(=O)n2-c2cc(C)cc(C)c2)c1 3.1%, CC1(C)OC2CC(=O)OC[C@@]23C1CC(=O)[C@]1(C)C3CC[C@@]2(C)C(c3ccoc3)OC(=O)C3O[C@@]321 (stereo partly specified) -3.73%, Cc1ccc(C(=O)CSc2nc(-c3ccccc3)nc3c2CCCC3)c(C)c1 -7.64%

Reference: PubChem BioAssay AID624172 (National Center for Advancing Translational Sciences (NCATS), 2012)
